The subject of one test is IYD (gene 389434). The test is described as follows: CCTE_GLTED_hIYD: CCTE's human Iodotyrosine Deiodinase (xIYD) Inhibition Assay, Great Lakes Toxicology and Ecology Division (GLTED) Lab (AID 2284317).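 Note: cell-free human IYD enzyme made in baculovirus insect cells; iodide freed from monoiodotyrosine measured by cerium arsenite color change at 420 nm.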 The gist of the method: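 Human IYD expressed in a baculovirus-insect cell system was incubated 3 h with monoiodotyrosine and test chemical. Released iodide, separated on Dowex columns, was quantified by the Sandell-Kolthoff reaction at 420 nm; plates were normalized to MNT and DMSO/NaOH controls.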

Test [1] addresses human Matrix Metalloproteinase-9 (MMP9), MMP9 (gene 4318) (UniProt P14780). Briefly: NVS_ENZ_hMMP9: NovaScreen (NVS) Enzymatic Assay for human Matrix Metalloproteinase-9 (MMP9) (AID 2283190).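 Note: cell-free recombinant MMP9 protease activity read by fluorescent substrate signal; active means inhibition seen as loss of fluorescence signal versus DMSO.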 In a few lines:
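Cell-free fluorescence-intensity enzyme activity assay using extracted protein, read 1 h after dosing. Loss of signal versus DMSO baseline indicates inhibition; primary screen in duplicate at 25 uM, actives followed up in concentration series.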

The next test deals with PGR (gene 5241) (UniProt P06401). The test is described as follows: TOX21_PR_BLA_Followup_Antagonist_ratio: Tox21 HEK293 Progesterone Receptor (PR) Antagonism Beta-lactamase Follow-Up Assay, Ratio (AID 2283934). The gist of the method: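 PR-UAS-bla HEK293T cells in medium with 2% charcoal-stripped FBS were treated with compounds plus 1 nM (final) promegestone (R5020) for 16 hr at 37C. LiveBLAzer B/G FRET substrate was then added for 2 h at room temperature; signal is cleaved/uncleaved substrate ratio versus DMSO.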

The nature of test [2]: TOX21_PR_BLA_Followup_Agonist_viability: Viability Assessment in the Tox21 HEK293 Progesterone Receptor (PR) Agonism Beta-lactamase Follow-Up Assay (AID 2283935).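 Note: signal loss means lower viability so actives are cytotoxic.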 The gist of the method: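 PR-UAS-bla HEK293T cells in 2% charcoal-stripped FBS medium, compound added after 6 hr plating, 16 hr at 37C/5% CO2. After bla FRET read, CellTiter-Glo added; luminescence read after 30 min at room temperature; signal loss marks cytotoxicity.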

A short description of test [3]: TOX21_PR_BLA_Followup_Antagonist_viability: Viability Assessment in the Tox21 HEK293 Progesterone Receptor (PR) Antagonism Beta-lactamase Follow-Up Assay (AID 2283936).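 Note: hits lower the luminescence signal meaning cytotoxicity.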 The gist of the method:
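PR-UAS-bla HEK293T cells (3,000/well, 2% charcoal-stripped FBS) given compound plus R5020 agonist, 16 h at 37C. CellTiter-Glo added after bla read, 30 min at room temperature; luminescence loss indicates cytotoxicity.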

The nature of test [4]: TOX21_PR_LUC_Followup_Antagonist_viability: Viability Assessment in the Tox21 HEK293 Progesterone Receptor (PR) Antagonism Luciferase Follow-Up Assay (AID 2283940). In a few lines:
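HEK293-PR-A-luc cells, precultured 5 days in assay medium with 10% charcoal-stripped FBS, were seeded at 3,000 cells/well, treated with compounds in DMSO for 16 h at 37C, and viability was read as cellular ATP by CellTiter-Glo luminescence.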

Test [5] can be described thus: TOX21_PR_LUC_Followup_Agonist_viability: Viability Assessment in the Tox21 HEK293 Progesterone Receptor (PR) Agonism Luciferase Follow-Up Assay (AID 2283941).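 Note: loss of signal means cytotoxicity so actives lower viability.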 The gist of the method:
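HEK293-PR-A-luc cells, pre-cultured 5 days in 10% charcoal-stripped FBS, were seeded at 3,000 cells/well, rested 5 h at 37C, then given compound in DMSO for 16 h at 37C. Cellular ATP was read by CellTiter-Glo luminescence; signal loss indicates cytotoxicity.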

In test [6] the target is human Norepinephrine Transporter (NET), SLC6A2 (gene 6530) (UniProt P23975). The test is described as follows: NVS_TR_hNET: NovaScreen (NVS) Transporter Assay for human Norepinephrine Transporter (NET) (AID 2283377).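 For AC50: displacement of radioligand from human NET seen as loss of scintillation signal.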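 Note: cell-free membrane protein extracted from CHO cells expressing human NET.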 The gist of the method:
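Scintillation counts of filter-retained radioligand served as the readout, taken 1 h post-dosing in a cell-free CHO-derived system. Test chemicals ran first at 25 uM in duplicate; confirmed hits were retested across concentrations.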

Test [7] addresses human Retinoic Acid Receptor gamma (RARg), RARG (gene 5916) (UniProt P13631). The test is described as follows: ATG_RARg_TRANS: Attagene TRANS-FACTORIAL HepG2 Assay for human Retinoic Acid Receptor gamma (RARg) (AID 2283009). The gist of the method: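 HepG2 cells transiently transfected with multiplexed reporter units expressing chimeric RARg-GAL4 and GAL4-UAS-driven reporters; 24 h compound exposure. Reporter mRNA quantified by RT-PCR with fluorescent labelling and capillary electrophoresis; gain-of-signal fitted relative to DMSO baseline.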

Test [8] deals with human Peroxisome Proliferator-activated Receptor alpha (PPARa), PPARA (gene 5465) (UniProt Q07869). Briefly: NVS_NR_hPPARa: NovaScreen (NVS) Nuclear Receptor Binding Assay for human Peroxisome Proliferator-activated Receptor alpha (PPARa) (AID 2283359).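 Note: activity means loss of TR-FRET signal versus DMSO baseline.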 In a few lines:
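Chemicals were first screened in duplicate at 25 uM, and active ones were retested across concentration series. Binding was monitored by TR-FRET one hour after dosing, with decreased signal against DMSO counted as activity.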

Test [9] deals with Sodium/Iodide Symporter (NIS), SLC5A5 (gene 6528). The test is described as follows: CPHEA_Stoker_NIS_Inhibition_RAIU: CPHEA's Radioactive Iodide Uptake (RAIU) Assay for Sodium/Iodide Symporter (NIS) Inhibition, Stoker and Laws Labs (AID 2283841). The gist of the method: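 Iodide uptake read as CPM of intracellular 125I (final 329 pM) after 2 h room-temperature exposure in HEPES-buffered HBSS, pH 7.4. Human NIS-expressing HEK293T cells; six concentrations 0.001–100 uM, 0.5% DMSO, normalised to DMSO wells.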

Test [10] can be described thus: CPHEA_Stoker_NIS_Cytotoxicity: Cytotoxicity Assessment for CPHEA's Radioactive Iodide Uptake (RAIU) Assay for Sodium/Iodide Symporter (NIS) Inhibition, Stoker and Laws Labs (AID 2283897). In a few lines:
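CellTiter-Glo ATP luminescence gauged viability in HEK293T cells expressing human NIS after 2 h chemical exposure. Concentrations ran 0.001–100 uM in 0.5% DMSO; DMSO served as baseline for the loss-of-signal fit.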

A short description of test [11]: ATG_M_32_XSP2: Attagene TRANS-FACTORIAL Multi-Species (XSP2) HepG2 Assay for M19 Transcription Factor (Internal Marker) (AID 2283826). The gist of the method: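 HepG2 cells transiently transfected with GAL4-UAS reporter units; XSP2 panel included 3 nM 6-alpha-fluorotestosterone and 1.5 nM norgestrel for androgen receptor stimulation. Reporter mRNA read 24 h post-dosing by RT-PCR/capillary electrophoresis; fitted upward versus DMSO.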

Test [12] concerns the target bovine Estrogen Receptor (ER), ESR1 (gene 407238) (UniProt P49884). Briefly: NVS_NR_bER: NovaScreen (NVS) Nuclear Receptor Binding Assay for bovine Estrogen Receptor (ER) (AID 2283345).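 Note: actives lower the bound radioligand count which means they displace the ER ligand.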 The gist of the method:
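Displacement of a radioligand from estrogen receptor in bovine uterine membrane preparations; scintillation signal taken at 18 hours, DMSO as baseline. Single-concentration duplicates (25 uM) preceded concentration-response follow-up of actives.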

The target in test [13] is mouse Estrogen Receptor alpha (Era), Esr1 (gene 13982) (UniProt P19785). Briefly: NVS_NR_mERa: NovaScreen (NVS) Nuclear Receptor Binding Assay for mouse Estrogen Receptor alpha (Era) (AID 2283378).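 Note: hit means loss of bound radioligand signal relative to DMSO.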 In a few lines:
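Cell-free radioligand competitive displacement binding, read by filter-based scintillation counting 18 h after dosing. Primary screen run in duplicate at 25 uM, actives retested in concentration series; loss of signal versus DMSO.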

A further test has as its target CDK2 (gene 1017) (UniProt P24941). Briefly: NVS_ENZ_hCDK2: NovaScreen (NVS) Enzymatic Assay for human Cyclin-Cependent Kinase 2 (CDK2) (AID 2283144). The gist of the method:
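Cell-free recombinant human CDK2 with fluorescent substrate, product separated by electrophoretic mobility shift; 1 hr read. Primary screen at 25 uM in duplicate, actives retested in concentration-response up to 50 uM; loss of signal versus DMSO.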

Test [14] concerns the target human Phosphodiesterase 10 (PDE10), PDE10A (gene 10846) (UniProt Q9Y233). Briefly: NVS_ENZ_hPDE10: NovaScreen (NVS) Enzymatic Assay for human Phosphodiesterase 10 (PDE10) (AID 2283195). In a few lines: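 PDE10A, cell-free; 1 h incubation; fluorescence intensity + electrophoretic mobility shift separating substrate/product; DMSO = baseline; 25 uM duplicate primary, CRC up to 50 uM.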

For test [15], the target named is human Protein Tyrosine Phosphatase Receptor Type M (PTPRM), PTPRM (gene 5797) (UniProt P28827). Briefly: NVS_ENZ_hPTPRM: NovaScreen (NVS) Enzymatic Assay for human Protein Tyrosine Phosphatase Receptor Type M (PTPRM) (AID 2283215). The gist of the method:
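Cell-free recombinant PTPRM with fluorogenic substrate; product separated from substrate by electrophoretic mobility shift and read by fluorescence, 1.33 h after dosing. Primary screen single concentration (25 uM) in duplicate; actives retested in concentration series; loss of signal versus DMSO.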

Read-out in test [16]: Tumor necrosis factor receptor superfamily member 6 (Homo sapiens) (UniProt P25445)
The test is described as follows: LTEA_HepaRG_FAS: Life Technologies and Expression Analysis (LTEA) Assay for Fas cell surface death receptor (FAS) using HepaRG (AID 2283447; active = hit-call score of the fitted dose curve at least 0.9, where 1 is the maximum; inactive = score below 0.9). The note with it: mRNA level, 48 h; actives raise or lower the signal. In a few lines: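 FAS transcript level was measured by TaqMan qRT-PCR against three housekeeping genes after 48 h chemical exposure. Cells were HepaRG, 0.5% DMSO vehicle, with a top concentration of 100 uM and half-log dilutions over eight points, in duplicate.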

Read-out in test [17]: Fatty acid synthase (Homo sapiens) (UniProt P49327)
Briefly: LTEA_HepaRG_FASN: Life Technologies and Expression Analysis (LTEA) Assay for Fatty Acid Synthase (FASN) using HepaRG (AID 2283448; active = hit-call score of the fitted dose curve at least 0.9, where 1 is the maximum; inactive = score below 0.9). The note with it: mRNA level, 48 h; actives raise or lower the signal. In a few lines:
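Differentiated human HepaRG cells were exposed for 48 h in serum-free induction medium to eight half-log concentrations up to 100 uM in 0.5% DMSO, in duplicate. FASN mRNA was quantified by TaqMan qRT-PCR, normalized to ACTB/GAPDH/POLR2A, and fitted bidirectionally against DMSO.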

Structures are written as SMILES. Records with an inconclusive call do not appear. Calls of active or inactive are those of the source. Rule for the calls, unless noted: active = hit-call score of the fitted dose curve at least 0.9, where 1 is the maximum; inconclusive = response in the unintended direction; inactive = score below 0.9.

bovine Estrogen Receptor (ER), ESR1 (gene 407238), sequence (P49884 whole entry, looked up): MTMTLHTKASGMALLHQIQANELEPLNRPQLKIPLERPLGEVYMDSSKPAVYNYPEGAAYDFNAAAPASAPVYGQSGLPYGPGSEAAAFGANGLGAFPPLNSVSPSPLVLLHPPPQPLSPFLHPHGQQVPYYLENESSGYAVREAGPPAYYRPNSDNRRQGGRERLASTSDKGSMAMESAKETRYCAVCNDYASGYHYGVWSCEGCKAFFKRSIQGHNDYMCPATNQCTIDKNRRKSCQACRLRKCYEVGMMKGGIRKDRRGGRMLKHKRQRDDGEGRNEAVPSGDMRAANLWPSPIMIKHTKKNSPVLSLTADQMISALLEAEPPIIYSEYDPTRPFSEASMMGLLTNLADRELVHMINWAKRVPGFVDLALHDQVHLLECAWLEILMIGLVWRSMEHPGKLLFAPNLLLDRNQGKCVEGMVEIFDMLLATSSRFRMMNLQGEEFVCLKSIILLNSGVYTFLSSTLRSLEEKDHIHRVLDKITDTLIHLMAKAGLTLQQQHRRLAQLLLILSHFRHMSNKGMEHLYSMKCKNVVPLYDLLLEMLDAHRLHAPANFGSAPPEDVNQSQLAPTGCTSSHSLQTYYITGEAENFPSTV
human Retinoic Acid Receptor gamma (RARg), RARG (gene 5916), sequence (P13631 whole entry, looked up, the tested form may be a part): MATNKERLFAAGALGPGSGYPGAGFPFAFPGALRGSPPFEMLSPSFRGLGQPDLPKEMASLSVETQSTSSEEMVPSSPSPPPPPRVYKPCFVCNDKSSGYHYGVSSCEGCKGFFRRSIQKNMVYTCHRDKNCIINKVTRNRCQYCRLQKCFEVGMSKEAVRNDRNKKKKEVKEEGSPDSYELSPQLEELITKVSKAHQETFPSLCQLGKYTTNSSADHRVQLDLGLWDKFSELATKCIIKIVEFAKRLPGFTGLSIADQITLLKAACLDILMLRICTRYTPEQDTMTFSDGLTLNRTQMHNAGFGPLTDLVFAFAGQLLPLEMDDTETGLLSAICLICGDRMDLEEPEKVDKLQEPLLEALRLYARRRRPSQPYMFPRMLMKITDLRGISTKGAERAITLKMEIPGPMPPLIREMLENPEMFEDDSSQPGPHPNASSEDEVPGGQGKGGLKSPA
Fatty acid synthase (Homo sapiens), sequence (P49327 whole entry, looked up): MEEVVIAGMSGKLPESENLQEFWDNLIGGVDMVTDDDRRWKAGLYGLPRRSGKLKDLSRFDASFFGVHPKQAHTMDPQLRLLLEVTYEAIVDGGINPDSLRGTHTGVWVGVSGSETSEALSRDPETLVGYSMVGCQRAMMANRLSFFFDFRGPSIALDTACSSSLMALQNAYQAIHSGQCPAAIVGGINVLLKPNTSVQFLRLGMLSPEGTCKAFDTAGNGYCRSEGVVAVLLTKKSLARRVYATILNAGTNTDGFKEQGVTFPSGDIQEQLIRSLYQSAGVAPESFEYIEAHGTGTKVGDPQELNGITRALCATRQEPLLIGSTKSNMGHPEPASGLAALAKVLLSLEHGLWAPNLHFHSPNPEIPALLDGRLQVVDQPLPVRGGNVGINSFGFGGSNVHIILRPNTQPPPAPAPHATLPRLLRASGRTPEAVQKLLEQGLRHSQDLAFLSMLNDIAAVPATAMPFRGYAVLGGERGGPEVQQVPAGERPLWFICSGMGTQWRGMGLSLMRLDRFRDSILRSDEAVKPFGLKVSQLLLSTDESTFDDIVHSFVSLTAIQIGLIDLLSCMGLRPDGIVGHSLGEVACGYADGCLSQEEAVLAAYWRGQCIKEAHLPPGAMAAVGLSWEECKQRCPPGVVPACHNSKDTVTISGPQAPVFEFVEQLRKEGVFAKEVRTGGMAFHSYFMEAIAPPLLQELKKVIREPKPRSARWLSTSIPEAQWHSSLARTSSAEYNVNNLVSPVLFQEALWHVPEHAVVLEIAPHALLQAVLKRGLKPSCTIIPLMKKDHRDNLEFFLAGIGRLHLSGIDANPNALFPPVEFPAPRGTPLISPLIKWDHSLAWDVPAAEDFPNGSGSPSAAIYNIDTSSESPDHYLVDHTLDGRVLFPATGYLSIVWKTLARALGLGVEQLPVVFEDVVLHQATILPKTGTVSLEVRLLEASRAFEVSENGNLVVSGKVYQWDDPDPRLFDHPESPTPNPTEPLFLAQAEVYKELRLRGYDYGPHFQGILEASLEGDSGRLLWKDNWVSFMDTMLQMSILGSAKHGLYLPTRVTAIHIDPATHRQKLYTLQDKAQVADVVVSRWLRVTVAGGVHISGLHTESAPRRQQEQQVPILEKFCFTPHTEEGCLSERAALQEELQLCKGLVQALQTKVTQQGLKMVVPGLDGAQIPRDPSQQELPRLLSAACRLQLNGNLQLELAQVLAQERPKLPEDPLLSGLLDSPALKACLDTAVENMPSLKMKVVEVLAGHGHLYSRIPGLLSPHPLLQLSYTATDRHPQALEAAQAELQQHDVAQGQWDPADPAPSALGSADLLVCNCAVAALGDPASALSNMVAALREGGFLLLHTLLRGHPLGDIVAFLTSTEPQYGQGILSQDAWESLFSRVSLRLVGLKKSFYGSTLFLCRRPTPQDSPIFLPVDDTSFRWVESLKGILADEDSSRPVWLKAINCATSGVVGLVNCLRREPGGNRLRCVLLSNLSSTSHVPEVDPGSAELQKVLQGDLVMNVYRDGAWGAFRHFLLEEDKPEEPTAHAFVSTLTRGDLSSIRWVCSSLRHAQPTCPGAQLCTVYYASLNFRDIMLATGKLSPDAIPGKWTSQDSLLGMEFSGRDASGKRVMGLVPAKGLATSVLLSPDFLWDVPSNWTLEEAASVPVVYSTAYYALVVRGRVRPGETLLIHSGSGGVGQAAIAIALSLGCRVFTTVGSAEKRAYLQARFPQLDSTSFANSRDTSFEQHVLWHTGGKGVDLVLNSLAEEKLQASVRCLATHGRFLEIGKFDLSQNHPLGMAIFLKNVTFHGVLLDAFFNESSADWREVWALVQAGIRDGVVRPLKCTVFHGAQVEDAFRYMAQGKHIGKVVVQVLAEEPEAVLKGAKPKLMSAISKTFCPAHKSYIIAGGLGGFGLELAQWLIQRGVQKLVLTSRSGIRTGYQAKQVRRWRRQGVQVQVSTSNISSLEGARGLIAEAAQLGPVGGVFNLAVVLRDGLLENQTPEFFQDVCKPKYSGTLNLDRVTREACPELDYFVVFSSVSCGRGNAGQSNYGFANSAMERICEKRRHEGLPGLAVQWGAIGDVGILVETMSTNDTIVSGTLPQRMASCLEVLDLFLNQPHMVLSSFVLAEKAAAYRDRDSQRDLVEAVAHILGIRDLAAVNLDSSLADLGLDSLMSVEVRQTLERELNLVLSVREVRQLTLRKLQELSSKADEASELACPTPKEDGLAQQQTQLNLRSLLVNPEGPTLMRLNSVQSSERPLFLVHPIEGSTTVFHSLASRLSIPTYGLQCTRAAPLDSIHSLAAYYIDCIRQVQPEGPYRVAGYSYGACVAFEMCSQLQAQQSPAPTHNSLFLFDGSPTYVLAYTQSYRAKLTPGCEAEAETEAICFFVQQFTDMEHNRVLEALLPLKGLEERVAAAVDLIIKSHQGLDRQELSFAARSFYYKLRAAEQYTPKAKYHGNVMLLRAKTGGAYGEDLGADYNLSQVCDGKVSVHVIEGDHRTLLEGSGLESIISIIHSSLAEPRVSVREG
human Norepinephrine Transporter (NET), SLC6A2 (gene 6530), sequence (P23975 whole entry, looked up): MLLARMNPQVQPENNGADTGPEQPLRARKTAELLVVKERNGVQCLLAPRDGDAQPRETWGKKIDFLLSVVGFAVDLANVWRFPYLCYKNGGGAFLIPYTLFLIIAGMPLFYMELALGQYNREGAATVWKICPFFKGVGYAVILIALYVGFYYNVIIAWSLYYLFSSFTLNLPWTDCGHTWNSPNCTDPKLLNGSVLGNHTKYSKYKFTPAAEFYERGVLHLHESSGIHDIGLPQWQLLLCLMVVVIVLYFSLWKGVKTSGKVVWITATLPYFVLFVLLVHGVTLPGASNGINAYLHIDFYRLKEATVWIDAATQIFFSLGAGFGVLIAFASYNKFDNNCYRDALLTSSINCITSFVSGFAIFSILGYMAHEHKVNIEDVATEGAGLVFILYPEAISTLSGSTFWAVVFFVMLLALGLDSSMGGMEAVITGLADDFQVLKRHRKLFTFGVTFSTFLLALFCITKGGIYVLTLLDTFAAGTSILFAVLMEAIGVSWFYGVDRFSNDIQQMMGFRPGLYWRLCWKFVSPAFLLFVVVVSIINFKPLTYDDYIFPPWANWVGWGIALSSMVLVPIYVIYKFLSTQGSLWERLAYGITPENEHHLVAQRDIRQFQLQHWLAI
mouse Estrogen Receptor alpha (Era), Esr1 (gene 13982), sequence (P19785 whole entry, looked up): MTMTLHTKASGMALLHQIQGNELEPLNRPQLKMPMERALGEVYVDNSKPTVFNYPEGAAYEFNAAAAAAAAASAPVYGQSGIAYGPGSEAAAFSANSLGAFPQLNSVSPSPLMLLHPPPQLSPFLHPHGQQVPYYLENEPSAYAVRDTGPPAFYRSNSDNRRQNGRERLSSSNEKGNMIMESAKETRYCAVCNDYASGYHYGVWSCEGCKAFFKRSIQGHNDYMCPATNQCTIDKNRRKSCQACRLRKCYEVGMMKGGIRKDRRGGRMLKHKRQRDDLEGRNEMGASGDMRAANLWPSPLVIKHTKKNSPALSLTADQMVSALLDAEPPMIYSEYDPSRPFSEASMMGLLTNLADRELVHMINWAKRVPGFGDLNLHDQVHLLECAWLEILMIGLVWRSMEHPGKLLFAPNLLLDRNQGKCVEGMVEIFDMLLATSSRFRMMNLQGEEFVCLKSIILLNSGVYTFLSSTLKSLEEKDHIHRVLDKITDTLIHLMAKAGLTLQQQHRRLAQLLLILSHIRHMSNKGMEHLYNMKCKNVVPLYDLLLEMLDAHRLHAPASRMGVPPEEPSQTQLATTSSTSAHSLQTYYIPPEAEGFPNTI

For the compound `CCC1CCC(=O)O1` (stereo not given), the compound was called inactive in the test with IYD (gene 389434).
Consider `C[N+](=O)[O-]`, for which the AC50 in [1] is 1.45 µM (active).
For `C[C@]12CC[C@H]3[C@@H](CC[C@@]45O[C@@H]4C(O)=C(C#N)C[C@]35C)[C@@H]1CC[C@@H]2O`, the outcome (with PGR (gene 5241); in test [2]; in test [3]; in test [4]; in [5]) was inactive.
Consider `CC(=O)/C=C/c1ccccc1`, for which, in [6], the AC50 was 19.9 µM (active).
Take `C=C(Cl)CCl`: the outcome in test [7] was inactive.
With `CCOP(=O)(OCC)OCC`, the compound was classed as inactive in test [7]. Further, in test [1], the AC50 is 5.9 µM (active).
Take `CCCCCCCCCCCCCCCC[N+](C)(C)C`: the half-maximal activity concentration (AC50) in test [8] was 19.9 µM (active); in test [9] it was 10.2 µM (active); in the test with IYD (gene 389434), 38.7 µM (active). Further, the outcome in test [10] was inactive.
In the case of `CC(=O)c1cc2c(cc1C)C(C)(C)C(C)CC2(C)C` (stereo not given), the result in [11], in [9], in test [10], in test [2], in test [3] and in test [4] was inactive. The call in [5] was inactive. In addition, the AC50 with PGR (gene 5241) is 5.67 µM (active).
As to `O=C(O)c1cc[c]([Hg][Cl])cc1`, the result in [12] and in test [13] was inactive.
As for `N#CCCCCC#N`, the compound was called inactive (with CDK2 (gene 1017); in [14]; in test [15]; in test [16]; in test [17]).
For `Oc1ccc(C2(c3ccc(O)cc3)c3ccccc3-c3ccccc32)cc1`, in [12], the compound was classed as inactive. For the same compound, the AC50 in test [13] was 0.432 µM (active).
Regarding `O=[N+]([O-])c1ccc(Cl)cc1`, the compound was called inactive (in the test with CDK2 (gene 1017); in test [14]; in [15]; in test [6]; in [16]; in test [17]).
As to `Nc1ccccc1`, the call in test [8] was inactive.
With `CCN(CC)CCOc1ccc(C(=C(Cl)c2ccccc2)c2ccccc2)cc1`, the outcome in test [11] was inactive.

The record behind these values is PubChem BioAssay (EPA / NIEHS).
